Laboratory results from PubChem BioAssay AID1117283 (Broad Institute, 2014).
Measured potencies and affinities stand elsewhere. Activity calls are given as the source filed them.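 Rule for the calls: active = fluorescent signal decreased by at least 40%; inconclusive = no clear call, values can overlap the other calls; inactive = the rest, including activity opposite to the expected direction.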

Assay: fibronectin fibrillogenesis inhibitors in fibroblasts, dose response, AH1F cells, Alexa488-fibronectin fluorescence, cherry-pick, set 2 (AID 1117283);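 note: AH1F fibroblasts given Alexa488-labelled fibronectin at 24 nM final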
Details: Alexa488-fibronectin deposition fluorescence, overnight; series mostly up to 35 µM
In the case of `O=C(CN1CCCC1)Nc1ccc(Oc2ccc(NC(=O)CN3CCCC3)cc2)cc1`, the outcome is reported as “inactive”. In the case of `CSc1ccccc1C(=O)C1CCCN(C(=O)CCc2cccnc2)C1` (configuration not stated), the outcome is reported as “inactive”. With `Fc1cnc(N2CCN(c3ccccc3)CC2)nc1N1CCN(c2ccccc2)CC1` the outcome was “inactive”. For `N#Cc1ccc(-c2ccc3c(c2)[C@@H]2[C@@H](CCN2S(=O)(=O)c2cccc(F)c2)[C@@H](CO)N3)cc1`, the outcome was “inactive”. In the case of `O=C(c1cccnc1)N1C[C@H]2[C@@H](c3ccccc31)[C@H](CO)N2CC1CCCC1`, the outcome is reported as “inactive”. With `O=C(C[C@@H]1C[C@@H]2c3cc(NC(=O)c4ccc5c(c4)OCO5)ccc3O[C@@H]2[C@@H](CO)O1)NCc1ccc(Oc2ccccc2)cc1` the outcome was “inactive”. For `COc1ccc(CN(C2CCCC2)S(=O)(=O)c2ccc(-n3cnnn3)cc2)cc1OC`, the outcome was “inactive”. For `CN1c2ccc(-c3ccccc3)cc2[C@@H]2[C@@H](CCN2C(=O)CN2CCOCC2)[C@@H]1CO`, the outcome was “inactive”. For `Nc1c(C(=O)NCc2ccco2)nnn1Cc1ccccc1`, the outcome was “inactive”. With `OC(CNC1CCCc2ccccc21)COc1c(Cl)cccc1Cl` (configuration not stated) the outcome was “inactive”. In the case of `C[C@@H]1CN([C@@H](C)CO)C(=O)c2cc(NC(=O)C3CCCCC3)ccc2O[C@H]1CN(C)Cc1ccc(-c2ccccc2)cc1`, the outcome is reported as “inactive”. With `CO[C@H]1CN(C)C(=O)c2cc(NC(C)=O)ccc2OC[C@@H](C)N(C(=O)CN2CCOCC2)C[C@H]1C` the outcome was “inactive”. For `CC1(C)Cc2c(C#N)c(SCC(=O)c3ccccc3)nc(N3CCOCC3)c2CS1`, the outcome was “inactive”. For `O=C(Nc1ccccc1F)N1C[C@H]2[C@@H](c3ccccc31)[C@@H](CO)N2C(=O)C1CC1`, the outcome was “inactive”. In the case of `N#C[C@@H]1[C@@H](c2ccccc2C2=CCCCC2)[C@@H](CO)N1S(=O)(=O)c1ccccc1`, the outcome is reported as “inactive”. For `Cc1ccccc1S(=O)(=O)N1CC[C@H]2[C@H](CO)Nc3ccc(-c4ccc(C#N)cc4)cc3[C@H]21`, the outcome was “inactive”. In the case of `O=C(CSc1nc2ncc(Cl)cc2[nH]1)c1c[nH]c2ccccc12`, the outcome is reported as “inactive”. In the case of `C[C@@H]1CN([C@@H](C)CO)C(=O)c2cc(-c3ccccc3)cnc2O[C@@H]1CN(C)Cc1ccccc1`, the outcome is reported as “inactive”. For `CO[C@@H]1CN(C)C(=O)c2ccc(NC(=O)c3ccc(-c4ccccc4)cc3)cc2OC[C@H](C)NC[C@H]1C`, the outcome was “inactive”. In the case of `CO[C@H]1CN(C)C(=O)c2ccc(NC(=O)c3ccc(-c4ccccc4)cc3)cc2OC[C@H](C)NC[C@@H]1C`, the outcome is reported as “inactive”. In the case of `C[C@@H]1CN([C@@H](C)CO)C(=O)c2cc(-c3ccccc3)cnc2O[C@H]1CN(C)C(=O)c1cccc(F)c1`, the outcome is reported as “inactive”. For `CO[C@@H]1CN(C)C(=O)c2cc(NC(=O)Nc3cc(Cl)cc(Cl)c3)ccc2OC[C@H](C)NC[C@H]1C`, the outcome was “inactive”. With `C[C@H](O)C#Cc1ccc2c(c1)O[C@H](CN(C)C)[C@H](C)CN([C@H](C)CO)S2(=O)=O` the outcome was “inactive”. With `C[C@H](CO)N1C[C@H](C)[C@H](CN(C)Cc2ccc(-c3ccccc3)cc2)Oc2ccc(NC(=O)CCCN(C)C)cc2C1=O` the outcome was “inactive”. With `COc1cccc(CN2CCN(C(=O)c3ccc(-c4ccccc4)cc3)CC2)c1OC` the outcome was “inactive”. For `CO[C@H]1CN(C)C(=O)c2ccc(NC(=O)Nc3ccc(Cl)c(Cl)c3)cc2OC[C@H](C)NC[C@@H]1C`, the outcome was “inactive”. For `CO[C@H]1CN(C)C(=O)c2ccc(NC(=O)Nc3cc(Cl)cc(Cl)c3)cc2OC[C@H](C)NC[C@@H]1C`, the outcome was “inactive”. In the case of `C[C@H]1CN([C@@H](C)CO)C(=O)c2cccc(NC(=O)Nc3ccc(C(F)(F)F)cc3)c2O[C@@H]1CN(C)C(=O)Nc1cccc2ccccc12`, the outcome is reported as “inactive”. With `C[C@@H]1CN([C@H](C)CO)C(=O)c2cc(-c3ccccc3)cnc2O[C@H]1CN(C)Cc1ccccc1` the outcome was “inactive”. For `CC(C)NC(=O)N(C)C[C@H]1Oc2ccc(NC(=O)CCN3CCOCC3)cc2C(=O)N([C@H](C)CO)C[C@@H]1C`, the outcome was “inactive”. With `C[C@H](O)C#Cc1ccc2c(c1)O[C@H](CN(C)C)[C@H](C)CN([C@@H](C)CO)S2(=O)=O` the outcome was “inactive”. With `C[C@@H]1CN([C@@H](C)CO)C(=O)c2cc(-c3ccccc3)cnc2O[C@H]1CN(C)Cc1ccccc1` the outcome was “inactive”. For `COc1ccc(-c2oc3ncnc(NCCCN4CCOCC4)c3c2-c2ccc(OC)cc2)cc1`, the outcome was “inactive”. With `COC(=O)C[C@H]1CC[C@H]2[C@H](COc3ccc(NC(=O)Cc4cccs4)cc3C(=O)N2C)O1` the outcome was “inactive”. For `C[C@H](CO)N1C[C@H](C)[C@H](CN(C)C(=O)Nc2cccc3ccccc23)Oc2c(NC(=O)Nc3ccc(C(F)(F)F)cc3)cccc2C1=O`, the outcome was “inactive”. With `N#Cc1ccc(-c2ccc3c(c2)[C@H]2[C@H](CCN2S(=O)(=O)c2cccc(F)c2)[C@@H](CO)N3)cc1` the outcome was “inactive”. For `O=C(OCC(O)C(O)COC(=O)c1ccccc1)c1ccccc1` (configuration not stated), the outcome was “inactive”.
